High-throughput results: PubChem, National Center for Advancing Translational Sciences (NCATS)
In the library only some 10% were active in any assay of this set; here they are far more common.
HEK cytotox = HEK 293 cell cytotoxicity. HEK 293 viability, ATP luminescence (CellTiter-Glo), 48-72 h. Potency, µM (doses to about 115 µM), usual class: inhibitors. 94,000 compounds, 6.6% hits; also: nearly all actives have a fitted effect of over 60% in size
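HEK 293 cells at 250 cells/well were exposed to compounds by pintool transfer for 48 or 72 hr at 37 degree Celsius, 5% CO2. Viability was read as ATP-coupled luminescence with CellTiter-Glo after 10 min at room temperature.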
NIH3T3 tox = NIH 3T3 cell cytotoxicity; 94,000 compounds, 4.3% hits; NIH 3T3 viability, CellTiter-Glo ATP luminescence, 48-72 h; Potency, µM (highest dose often 96.7 µM), usual class: inhibitors; AID 1345082; also: nearly all actives have a fitted effect of over 55% in size
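Luminescent ATP readout (CellTiter-Glo, 10 min RT) after 48 or 72 hr compound exposure of NIH 3T3 cells seeded at 400 cells/well in 1536-well format; quantitative HTS.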
Luciferase inh = inhibitors of firefly (Photinus pyralis) luciferase. 76,000 compounds, 2.5% hits. P08659. Potency, µM (series often up to 115 µM), most hits filed as inhibitors. AID 1347043. purified P. pyralis luciferase, luminescence, biochemical; also: nearly all actives have a fitted effect of over 65% in size
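Cell-free enzyme assay, 10nM P. pyralis luciferase, luciferin and ATP each at 10uM. Inhibition profiled over a 6-point titration, read as luminescence.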
hNpr1 antagonist = antagonists of human natriuretic peptide receptor Npr1; Potency, µM (highest dose often 46.3 µM), actives largely listed as inhibitors; P16066; 76,000 compounds, 1.6% hits; HEK293 hNpr1 GloSensor cGMP, ANP-stimulated luminescence; AID 1347048; calls by dose curve; also: nearly all actives have a fitted effect of over 60% in size
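HEK293 cells stably expressing human Npr1 and cGMP GloSensor pGS-40F, loaded 2 h with 2% GloSensor reagent, given compound 30 min at room temperature. Luminescence read before and 20 min after 0.1 nM hNppA.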
GPT2 inh = blocks human glutamate pyruvate transaminase 2; Q8TD30; Recombinant GPT2, coupled pyruvate oxidase/HRP Amplex Red fluorescence; Potency, µM (highest dose often 57.7 µM), usual class: inhibitors; 100,000 compounds, 0.25% hits; AID 1671188; also: nearly all actives have a fitted effect of over 60% in size
Target sequence (Q8TD30 whole entry, looked up): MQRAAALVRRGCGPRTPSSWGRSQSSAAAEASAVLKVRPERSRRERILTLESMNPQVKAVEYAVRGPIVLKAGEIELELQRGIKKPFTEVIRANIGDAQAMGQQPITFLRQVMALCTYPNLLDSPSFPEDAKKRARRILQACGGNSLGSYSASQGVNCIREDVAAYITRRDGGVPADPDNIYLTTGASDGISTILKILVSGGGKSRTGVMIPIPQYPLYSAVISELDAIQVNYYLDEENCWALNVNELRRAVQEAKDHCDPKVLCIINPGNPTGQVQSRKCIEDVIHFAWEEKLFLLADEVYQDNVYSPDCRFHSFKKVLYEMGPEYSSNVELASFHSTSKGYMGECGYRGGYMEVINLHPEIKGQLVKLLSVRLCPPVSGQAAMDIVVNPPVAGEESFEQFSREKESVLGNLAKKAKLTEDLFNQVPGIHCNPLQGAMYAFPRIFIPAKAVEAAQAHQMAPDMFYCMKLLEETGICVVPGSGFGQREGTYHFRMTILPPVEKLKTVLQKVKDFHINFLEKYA
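Recombinant GPT2 (10ng/uL) with 250uM a-KG and 2mM L-alanine, 30 min at room temperature, in HEPES pH 7.5 buffer. Pyruvate detected by pyruvate oxidase/HRP/Amplex Red fluorescence after 30 min in the dark; AOA (50uM) as positive control.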
A number is an active result; i = inactive; ? = inconclusive; nt = not tested or not shown; ! = not confirmed by another sample; [ ] = another dose, or the depositor's remark. Unless noted, calls follow the shape of the dose curve; as a rule, active = well fitted curve in the direction sought with a large enough effect; inconclusive = small, poorly fitted or top-dose-only effect, or another doubt; inactive = no such curve, though single readings can be large; an effect the other way counts as inactive or inconclusive.

SMILES	HEK cytotox	NIH3T3 tox	Luciferase inh	hNpr1 antagonist	GPT2 inh
Cn1ccc2c(C(=O)NCCc3ccccn3)nc(-c3cccc(N4CCOCC4)c3)cc21	?	?	i	i	i
COC(=O)[C@@H]1Cc2c([nH]c3ccccc23)[C@H]2C[C@@H](NCc3cccs3)C[C@@H](c3ccccc3F)N21	39.8µM	?	i	i	i
CC1(C(=O)N2CCOc3c(O)cc(-c4cccc(Cl)c4)cc3C2)CCCO1 (stereo not given)	45µM	?	i	i	i
COc1cc(NC(=O)Cn2c(-c3cnccn3)nc(C)c(C)c2=O)cc(OC)c1OC	i	i	i	i	i
c1ccc(-c2nc3c(c(NCC4OCCc5ccccc54)n2)CCNCC3)nc1 (stereo not given)	?	79µM	i	i	i
O=C(COc1ccc(F)cc1)N1CCCN(c2cc(-c3ccc(Br)cc3)[nH]n2)CC1	45µM	?	i	?	?
COc1ccc(NC(=O)N[C@H]2C[C@@H](c3nc(-c4ccc(F)cc4)no3)N(C)C2)cc1	i	?	i	i	?
Cn1ncc2c(C(=O)NCc3cccc(F)c3)cc(-c3ccc(Cl)cc3Cl)nc21	?	?	nt	nt	i
COc1ccc(Nc2ccnc(N3CCCC(C(=O)NCCc4ccc(F)cc4)C3)n2)cc1 (stereo not given)	32µM	25µM	nt	nt	i
O=C(C[C@@H]1CCNC[C@@H]1Cc1cc(-c2ccc(F)cc2)on1)NCc1ccc(F)cc1	79.4µM	39.8µM	i	i	i
O[C@@H]1C[C@@H](c2nc(C3CC3)no2)N(Cc2ccc(OC(F)(F)F)cc2)C1	i	?	i	i	i
CCC(C(=O)N1CCCN(c2cc(-c3ccc(OC)cc3)[nH]n2)CC1)c1ccccc1 (stereo not given)	39.8µM	?	i	i	?
O=C(OCc1ccccc1)N1CCC2(CC1)C(=O)NN=C2C1CC1	112µM	i	i	i	i
CCn1nccc1C(=O)NCc1cc(C)cc2c(C)c(-c3ccccc3)[nH]c12	28.2µM	39.8µM	15.8µM	?	i[11.5 µM]
COc1ccccc1-c1cccc(CN2CCCC(C(=O)NC3CCCC3)C2)c1 (stereo not given)	35.5µM!	35.5µM!	nt	nt	?
CSc1ccc(-c2cccc(CN3CCC(NC(=O)C4CC4)CC3)c2)cc1	i	i	nt	nt	nt
COc1ccc(OCC(O)CN2CCC(=O)N(C/C=C/c3ccccc3)CCc3ccccc32)cc1 (stereo not given)	28µM	?	nt	nt	i
CC(=O)Nc1ccccc1-c1c(C)nn2c1N(CCC(C)C)CCC2	?	?	i	i	i
Cc1ccsc1-c1[nH]nc2ncc(-c3ccccc3)nc12	?	?	i	i	?
Cn1cc(CN2C[C@H](C(=O)Nc3nccs3)C[C@H]2c2cccc(C(F)(F)F)c2)cn1	?	?	i	i	i
C[C@@H]1CN(C(=O)CN(C)Cc2ccccc2F)C[C@]1(C)O	i	i	i	i	i
Fc1ccc(CNC[C@H]2Cn3cc(-c4ccccc4)nc3CO2)cc1	?	?	i	i	i
CC1(c2ccccc2)N(Cc2ccc(O)cc2)C(=O)OC12CCN(Cc1c[nH]c3ccccc13)CC2 (stereo not given)	?	10µM	i	?	i
CCc1cccc(NC(=O)Cn2c(-c3ccc(Cl)cc3)nc(C)c(CCO)c2=O)c1	?	i	i	i	?
COc1ccccc1-c1cnc(Nc2ccc3c(c2)OCCO3)c2c1CCO2	?	i	14µM	?	i
SMILES	HEK cytotox	NIH3T3 tox	Luciferase inh	hNpr1 antagonist	GPT2 inh
O=C(C1CCN(c2cnn(CC3CC3)c(=O)c2)C1)N1CCc2ccccc2C1 (stereo not given)	?	?	i	i	?
COc1cccc(CN2CCCC(N3CCN(c4cccc(C(F)(F)F)c4)CC3)C2)c1O (stereo not given)	32µM	?	i	i	i
O=C(C1CCCN(Cc2cccc(-c3ccsc3)c2)C1)N1CCC(Cc2ccccc2)CC1 (stereo not given)	39.8µM	?	nt	nt	i
CC1(C)[C@H](Cc2cc(COc3ccccc3)on2)C[C@@H]1NC(=O)Cc1ccccc1	56µM	56µM	i	?	i
COC(=O)c1cc(C#N)c(N2CCCC(O)(CN(C)C)CC2)nc1C (stereo not given)	i	i	i	i	i
COC(=O)[C@@H]1Cc2c([nH]c3ccccc23)[C@H]2C[C@@H](NC(C)C)C[C@@H](c3ccccc3)N21	35µM	40µM	?	i	i
COc1cccc(C(=O)NC2CCN(c3nccc(Nc4ccc(C)cc4)n3)CC2)c1	?	40µM	nt	nt	i
CCCN1CCCCC12Cc1ccccc1CN(C(=O)c1c(C)noc1C)C2 (stereo not given)	?	31.6µM	nt	nt	i
CCn1ccc(C(=O)N2CCCC(Cn3c(C)cnc3C3CC3)C2)n1 (stereo not given)	i	i	nt	nt	i
c1ccc(-c2cnc3n[nH]c(-c4ccccc4)c3n2)cc1	100µM	?	i	i	i
CC#CCn1cc2c3c(cccc31)[C@H](CC(C)C)N[C@H](C(=O)NC1CCCC1)C2	45µM	35µM	i	i	i
O=C1c2cnc(-c3cc4ccccc4o3)nc2OCCN1CC1CC1	?	?	?	1.41µM	?
O=C(Nc1cc(-c2cccnc2)nn1-c1ccccc1)c1ccc(C(F)(F)F)cc1	?	32µM	nt	nt	i
O=C(c1ccc(Cl)cc1)N1CCC2(CC1)Cc1ccccc1NC2=O	?	28.2µM!	i	i	i
CC(C)c1nnc(C2CN(C(=O)c3ccc(OC(F)(F)F)cc3)CC23CCOCC3)o1 (stereo not given)	i	i	i	i	i
Cn1ncc2c(C(=O)NCCc3ccc(F)cc3)cc(-c3ccc([S+](C)(=O)[O-])cc3)nc21	i	i	nt	nt	i
O=C(Cc1ccccn1)N1CCC2(CC1)CCN(Cc1cccs1)c1ccccc1O2	?	?	i	i	i
Cn1ccc(NC(=O)[C@@H]2C[C@@H](c3ccc(F)cc3)N(CCOc3ccccc3)C2)n1	?	?	i	i	i
O=C(C1CCCCN1Cc1ccc(-c2cccs2)cc1)N1CCC(c2ccccc2)CC1 (stereo not given)	i	?	nt	nt	i
COc1cccc(C(=O)Nc2cc(-c3cccnc3)nn2-c2ccccc2)c1	?	?	nt	nt	i
COc1ccc(OCC2CC3(CCCCC3)CN2S(=O)(=O)c2c(C)noc2C)cc1 (stereo not given)	28.2µM	i	nt	nt	i
CCC(C(=O)NC1CCN(c2cn[nH]c(=O)c2)CC1)c1ccccc1 (stereo not given)	i	i	i	i	i
